{
  "source": "the supplement of paper PMC8728848",
  "binders": {"B1": {"name": "SP8524D-bot-399-27-399 (Bacteroides ovatus) (protein)", "chain": "DAKYDTLDTHAYIEEALSSTSQKVTVQATGESFTTLNVHLSNLSSTDNHYKLVTDQSVLDTYNHINGTGYIMLPKDYYTLPETITVKAGQYAADALSIALKAFSQEMMKSGESYALPVKLVLQDGSISPMENTGTFVILAESIIEFSAPMFVGAPSLKANKFTESPETYSQYTIEVRFQVANTADRDRAVFKNGGDDANFILLRFEDPQSDNENYKAHSLVQIVGRNRLYLNPSNSFKPNEWQHLALVCDGSNYRLYINGVDSGVLSIPTGATTFSDVNWFCLGDDSYSRWGNCKILMSEARIWSVVRSASQIQNNMTQVSPKSVGLEAYWRFNEGQGNVFEDATGKGHTLTTSATPTWIDGILSTDKSTEWK"}},
  "experiment_in_all_cases": "glycan array binding signal (z-score within array); higher = stronger binding",
  "details_in_all_cases": "glycan notation: IUPAC condensed, linker removed",
  "key": {"Gal4S(b1-4)GlcNAc": {"biological_target": "Gal4S(b1-4)GlcNAc", "outline": "(§1)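 Negative Z-scores can be read as non-binding. The Z-score is calculated within each array and then averaged across arrays of one protein sequence at different concentrations or buffers and across linkers. Arrays, 3228 in all, were curated from the Consortium for Functional Glycomics database and kept only where the protein sequence was available.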"}, "[1]": {"biological_target": "GalNAc3S(b1-4)[Fuc(a1-3)]GlcNAc", "outline": "as §1"}, "[2]": {"biological_target": "GlcNAc(b1-2)[GlcNAc(b1-4)]Man(a1-3)[GlcNAc(b1-2)Man(a1-6)]Man(b1-4)GlcNAc(b1-4)GlcNAc", "outline": "as §1"}, "[3]": {"biological_target": "GlcNAc(b1-2)[GlcNAc(b1-4)]Man(a1-3)[GlcNAc(b1-4)][GlcNAc(b1-2)Man(a1-6)]Man(b1-4)GlcNAc(b1-4)GlcNAc", "outline": "as §1"}, "[4]": {"biological_target": "GlcNAc(b1-2)[GlcNAc(b1-4)]Man(a1-3)[GlcNAc(b1-4)][GlcNAc(b1-2)[GlcNAc(b1-6)]Man(a1-6)]Man(b1-4)GlcNAc(b1-4)GlcNAc", "outline": "as §1"}, "[5]": {"biological_target": "GlcNAc(b1-2)[GlcNAc(b1-4)]Man(a1-3)[GlcNAc(b1-4)][GlcNAc(b1-2)[GlcNAc(b1-6)]Man(a1-6)]Man(b1-4)GlcNAc(b1-4)[Fuc(a1-6)]GlcNAc", "outline": "as §1"}, "[6]": {"biological_target": "GlcNAc(b1-3)Gal(b1-4)GlcNAc(b1-2)[GlcNAc(b1-3)Gal(b1-4)GlcNAc(b1-6)]Man(a1-6)[GlcNAc(b1-3)Gal(b1-4)GlcNAc(b1-2)Man(a1-3)]Man(b1-4)GlcNAc(b1-4)GlcNAc", "outline": "as §1"}, "[7]": {"biological_target": "GlcNAc(b1-3)Gal(b1-4)GlcNAc(b1-3)Gal(b1-4)GlcNAc(b1-2)[GlcNAc(b1-3)Gal(b1-4)GlcNAc(b1-3)Gal(b1-4)GlcNAc(b1-6)]Man(a1-6)[GlcNAc(b1-3)Gal(b1-4)GlcNAc(b1-3)Gal(b1-4)GlcNAc(b1-2)Man(a1-3)]Man(b1-4)GlcNAc(b1-4)[Fuc(a1-6)]GlcNAc", "outline": "as §1"}, "[8]": {"biological_target": "GlcNAc(b1-4)GlcNAc(b1-4)GlcNAc", "outline": "as §1"}, "[9]": {"biological_target": "Kdn(a2-3)Gal(b1-4)[Fuc(a1-3)]GlcNAc", "outline": "as §1"}, "[10]": {"biological_target": "Man(a1-2)Man(a1-6)[Man(a1-3)]Man(a1-6)[Man(a1-2)Man(a1-2)Man(a1-3)]Man", "outline": "as §1"}, "[11]": {"biological_target": "Man(a1-3)[Man(a1-6)]Man(a1-6)[Man(a1-3)]Man", "outline": "as §1"}, "[12]": {"biological_target": "Neu5Ac(a2-3)Gal(b1-3)GlcNAc(b1-3)GalNAc", "outline": "as §1"}, "[13]": {"biological_target": "Neu5Ac(a2-3)Gal(b1-3)[Fuc(a1-4)]GlcNAc(b1-3)Gal(b1-3)[Fuc(a1-4)]GlcNAc", "outline": "as §1"}, "[14]": {"biological_target": "Neu5Ac(a2-3)Gal(b1-4)GlcNAc(b1-2)[Neu5Ac(a2-3)Gal(b1-4)GlcNAc(b1-4)]Man(a1-3)[GlcNAc(b1-4)][Neu5Ac(a2-3)Gal(b1-4)GlcNAc(b1-2)[Neu5Ac(a2-3)Gal(b1-4)GlcNAc(b1-6)]Man(a1-6)]Man(b1-4)GlcNAc(b1-4)GlcNAc", "outline": "as §1"}, "[15]": {"biological_target": "Neu5Ac(a2-3)Gal(b1-4)[Fuc(a1-3)]GlcNAc(b1-3)GalNAc", "outline": "as §1"}, "Neu5Ac(a2-3)GalNAc": {"biological_target": "Neu5Ac(a2-3)GalNAc", "outline": "as §1"}, "[16]": {"biological_target": "Neu5Ac(a2-3)[GalNAc(b1-4)]Gal(b1-4)Glc", "outline": "as §1"}, "[17]": {"biological_target": "Neu5Ac(a2-6)Gal(b1-4)GlcNAc(b1-2)Man(a1-3)[GlcNAc(b1-4)][Neu5Ac(a2-6)Gal(b1-4)GlcNAc(b1-2)Man(a1-6)]Man(b1-4)GlcNAc(b1-4)GlcNAc", "outline": "as §1"}, "[18]": {"biological_target": "Neu5Ac(a2-6)Gal(b1-4)GlcNAc(b1-2)[Neu5Ac(a2-6)Gal(b1-4)GlcNAc(b1-4)]Man(a1-3)[GlcNAc(b1-4)][Neu5Ac(a2-6)Gal(b1-4)GlcNAc(b1-4)Man(a1-6)]Man(b1-4)GlcNAc(b1-4)GlcNAc", "outline": "as §1"}, "[19]": {"biological_target": "Neu5Ac(a2-6)Gal(b1-4)GlcNAc(b1-3)Gal(b1-4)GlcNAc(b1-2)Man(a1-3)[Neu5Ac(a2-6)Gal(b1-4)GlcNAc(b1-3)Gal(b1-4)GlcNAc(b1-2)Man(a1-6)]GalNAc", "outline": "as §1"}, "[20]": {"biological_target": "Neu5Ac(a2-6)Gal(b1-4)GlcNAc(b1-3)Gal(b1-4)GlcNAc(b1-3)Gal(b1-4)GlcNAc", "outline": "as §1"}, "[21]": {"biological_target": "Neu5Ac(a2-6)Gal(b1-4)GlcNAc(b1-3)GalNAc", "outline": "as §1"}, "[22]": {"biological_target": "Neu5Ac(b2-6)Gal(b1-4)GlcNAc", "outline": "as §1"}},
  "note": "Shown is part of a subset that was picked to be rich in the strongest signals.",
  "data": [
    {"binder": "B1", "values": [
      {"measurement": "glycan array binding signal (z-score)", "setting": "Gal4S(b1-4)GlcNAc", "value": 0.045},
      {"measurement": "glycan array binding signal (z-score)", "setting": "[1]", "value": 0.563},
      {"measurement": "glycan array binding signal (z-score)", "setting": "[2]", "value": 16.1},
      {"measurement": "glycan array binding signal (z-score)", "setting": "[3]", "value": 8.43},
      {"measurement": "glycan array binding signal (z-score)", "setting": "[4]", "value": 12.1},
      {"measurement": "glycan array binding signal (z-score)", "setting": "[5]", "value": 2.04},
      {"measurement": "glycan array binding signal (z-score)", "setting": "[6]", "value": 0.455},
      {"measurement": "glycan array binding signal (z-score)", "setting": "[7]", "value": 1.11},
      {"measurement": "glycan array binding signal (z-score)", "setting": "[8]", "value": -0.187},
      {"measurement": "glycan array binding signal (z-score)", "setting": "[9]", "value": 0.119},
      {"measurement": "glycan array binding signal (z-score)", "setting": "[10]", "value": -0.455},
      {"measurement": "glycan array binding signal (z-score)", "setting": "[11]", "value": 0.159},
      {"measurement": "glycan array binding signal (z-score)", "setting": "[12]", "value": -0.628},
      {"measurement": "glycan array binding signal (z-score)", "setting": "[13]", "value": 0.014},
      {"measurement": "glycan array binding signal (z-score)", "setting": "[14]", "value": -0.648},
      {"measurement": "glycan array binding signal (z-score)", "setting": "[15]", "value": 0.96},
      {"measurement": "glycan array binding signal (z-score)", "setting": "Neu5Ac(a2-3)GalNAc", "value": -0.038},
      {"measurement": "glycan array binding signal (z-score)", "setting": "[16]", "value": 0},
      {"measurement": "glycan array binding signal (z-score)", "setting": "[17]", "value": 0.589},
      {"measurement": "glycan array binding signal (z-score)", "setting": "[18]", "value": 0.44},
      {"measurement": "glycan array binding signal (z-score)", "setting": "[19]", "value": 0.437},
      {"measurement": "glycan array binding signal (z-score)", "setting": "[20]", "value": -0.075},
      {"measurement": "glycan array binding signal (z-score)", "setting": "[21]", "value": -0.138},
      {"measurement": "glycan array binding signal (z-score)", "setting": "[22]", "value": -0.048}
    ]}
  ]
}
